{"source": "PubChem BioAssay AID1851", "about": "(National Center for Advancing Translational Sciences (NCATS), 2009)", "note": "In all, about 16,000 compounds went through this assay and about 4,000 (25%) were called active. Roughly 26% stayed inconclusive and do not appear here. A selection follows. Unmarked numbers belong to inactive results. Calls follow the shape of the dose curve; as a rule, active = well fitted curve in the direction sought with a large enough effect; inconclusive = small, poorly fitted or top-dose-only effect, or effect the other way; inactive = no such curve, though single readings can be large or run the other way. % is scaled to controls: 0 for no effect and ±100 for the full control effect.", "data": [{"target": "Cytochrome P450 2C9 (Homo sapiens) (UniProt P11712)", "sequence (P11712 whole entry, looked up)": "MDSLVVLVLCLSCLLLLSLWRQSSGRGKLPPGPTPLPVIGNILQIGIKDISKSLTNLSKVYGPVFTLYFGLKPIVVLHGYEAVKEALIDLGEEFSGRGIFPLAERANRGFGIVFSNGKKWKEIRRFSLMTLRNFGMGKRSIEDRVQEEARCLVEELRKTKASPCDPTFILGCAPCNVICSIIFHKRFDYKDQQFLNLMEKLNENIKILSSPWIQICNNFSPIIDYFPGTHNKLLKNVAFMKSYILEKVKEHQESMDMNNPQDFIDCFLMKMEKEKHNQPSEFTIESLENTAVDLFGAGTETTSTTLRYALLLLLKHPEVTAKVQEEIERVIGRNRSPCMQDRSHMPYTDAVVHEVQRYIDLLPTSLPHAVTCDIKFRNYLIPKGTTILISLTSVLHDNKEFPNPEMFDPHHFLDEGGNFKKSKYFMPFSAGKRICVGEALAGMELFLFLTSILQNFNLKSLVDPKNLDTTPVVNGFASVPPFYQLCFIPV", "assay": "Cytochrome panel assay with activity outcomes", "details": "recombinant CYP, pro-luciferin dealkylation, luminescence, p450-cyp2c9; series mostly up to 57.1 µM", "values": [{"smiles": "O=C(CN1CCN(S(=O)(=O)c2ccccc2)CC1)NC(=O)NCc1ccccc1", "AC50": "inactive"}, {"smiles": "C/C(Cn1nc([N+](=O)[O-])cc1C)=N\\NC(=O)c1ccc(O)cc1O", "AC50": "inactive"}, {"smiles": "CCn1c(=O)c2c(O)cc(=O)oc2c2ccccc21", "AC50": "inactive"}, {"smiles": "COc1ccc2c(c1)C(=NN)c1cc(OC)ccc1-2", "AC50": "3.55 µM (active)"}, {"smiles": "Cc1ccc(OCC(=O)NNC(=O)CCC(=O)NCc2ccccc2)cc1", "AC50": "inactive"}, {"smiles": "Cc1ccccc1-c1cc(-c2ccccc2O)on1", "AC50": "8.91 µM (active)"}, {"smiles": "CCOC(=O)c1ccc(S(=O)(=O)Nc2ccc3cn[nH]c3c2)cc1", "AC50": "0.794 µM (active)"}, {"smiles": "Cc1ccsc1/C=N/Nc1nc(Cl)c(Cl)cc1Cl", "AC50": "inactive"}, {"smiles": "CCSc1nnc(NC(=O)COc2ccc3ccccc3c2)s1", "AC50": "0.224 µM (active)"}, {"smiles": "CCC(C)(C)n1nnnc1C(c1ccc(C)cc1)N1CCC(C)CC1", "note": "(stereo not given)", "AC50": "28.2 µM (active)"}, {"smiles": "CN1CCC(=C2c3ccccc3CC(=O)c3sccc32)CC1", "AC50": "inactive"}, {"smiles": "NC(=O)CC(c1ccccc1)c1ccco1", "note": "(stereo not given)", "AC50": "inactive"}, {"smiles": "C[C@@]12C(=O)OC(=O)[C@@]1(C)[C@@H]1CC[C@@H]2O1", "AC50": "inactive"}, {"smiles": "Cc1cccc(OCCn2c(-c3ccco3)nc3ccccc32)c1", "AC50": "1.78 µM (active)"}, {"smiles": "c1csc(CNc2ccnc(-c3ccc4c(c3)OCO4)n2)c1", "activity, negative = inhibition": "-22.4% [at 2.29 µM]"}, {"smiles": "O=[N+]([O-])c1cccc2c(Br)[nH]nc12", "AC50": "inactive"}, {"smiles": "COc1ccc(C(=O)Nc2ccc(C(=O)OCC(=O)c3ccccc3)cc2)cc1", "AC50": "inactive"}, {"smiles": "CC(=O)OCCNC(=O)c1cccnc1", "AC50": "inactive"}, {"smiles": "NCCC(=O)NCCc1cnc[nH]1", "AC50": "inactive"}, {"smiles": "COc1ccccc1NC(=O)c1nc[nH]c1C(=O)Nc1ccccc1OC", "AC50": "inactive"}, {"smiles": "CCOc1cc2[nH]c(=O)n(CCCC(=O)NCc3ccc(OC)cc3)c(=O)c2cc1OCC", "AC50": "4.47 µM (active)"}, {"smiles": "Cc1ccc(C)c(NC(=O)C2CC(O)CN2C(=O)OC(C)(C)C)c1", "note": "(stereo not given)", "AC50": "inactive"}, {"smiles": "c1ccc(C[n+]2cccc(-c3cc4ccccc4[nH]3)c2)cc1", "activity, negative = inhibition": "-9.64% [at 11.4 µM]"}, {"smiles": "CCCCC1(C)NC(=O)c2c(C)sc(C(=O)OCC)c2N1", "note": "(stereo not given)", "AC50": "0.282 µM (active)"}, {"smiles": "Cc1ccc(NC(=O)NCCCc2ccccc2)cc1", "AC50": "11.2 µM (active)"}, {"smiles": "CN1CCN(c2nc3c(c(=O)n(C)c(=O)n3C)n2C)CC1", "activity, negative = inhibition": "0.789% [at 11.4 µM]"}, {"smiles": "COCC(=O)N1CCC2(CC1)CCN(C(=O)Nc1cccc(F)c1)CC2", "AC50": "inactive"}, {"smiles": "Cc1cnc(CNc2ncncc2-c2ccc(C(=O)N(C)C)cc2)cn1", "activity, negative = inhibition": "26.6% [at 2.29 µM]"}, {"smiles": "COc1ccc(CNC(=O)/C=C/c2ccc(OCCCF)cc2)cc1", "AC50": "inactive"}, {"smiles": "FC(F)(F)c1ccccc1-c1cncnc1NCc1cccnc1", "activity, negative = inhibition": "6.26% [at 2.29 µM]"}, {"smiles": "C[C@@H]1C(=O)N(C)C(=O)c2nc[nH]c21", "AC50": "inactive"}, {"smiles": "Cc1ccc(-c2csc(C(C#N)=C3CCCC3)n2)cc1", "AC50": "11.2 µM (active)"}, {"smiles": "O=C(Nc1ccccc1)/C(=C\\c1ccncc1)NC(=O)c1ccccc1", "AC50": "0.2 µM (active)"}, {"smiles": "Cc1nc2c(C(=O)NCc3ccc4c(c3)OCO4)c[nH]n2c(=O)c1Cc1ccccc1F", "AC50": "0.501 µM (active)"}, {"smiles": "Cc1cc(C)nc(Nc2n[nH]c(COc3ccc4ccccc4c3)n2)n1", "AC50": "inactive"}, {"smiles": "COc1cccc(NC(=O)C2c3cc(OC)c(OC)cc3C(=O)N(C)C2c2cccnc2)c1", "note": "(stereo not given)", "AC50": "inactive"}, {"smiles": "C[C@@H]1[C@H]2CC[C@@H]3[C@@H]4CC=C5C[C@@H](N(C)C)CC[C@]5(C)[C@@H]4CC[C@@]32CN1C", "AC50": "inactive"}, {"smiles": "O=C(Nc1cccc(Cl)c1)N1CCN2C(=O)c3ccccc3C12c1ccccc1", "note": "(stereo not given)", "AC50": "2.51 µM (active)"}, {"smiles": "CCOC(=S)SCC(=O)O", "activity, negative = inhibition": "4.25% [at 11.4 µM]"}, {"smiles": "NC(N)=NN=Cc1c(Cl)cccc1Cl", "AC50": "inactive"}, {"smiles": "CCCSc1nnc(CSc2nc3nc(C)cc(C)n3n2)o1", "AC50": "inactive"}, {"smiles": "CCOC(=O)CSc1cc(CS(=O)c2ccc(Cl)cc2)nc(-c2ccccc2)n1", "note": "(stereo not given)", "AC50": "1.26 µM (active)"}, {"smiles": "COc1cccc(-c2nc(N(C)Cc3ccco3)c3ccccc3n2)c1", "activity, negative = inhibition": "-10.2% [at 2.29 µM]"}, {"smiles": "Cc1cnc(CNc2ncncc2-c2cccc(C#N)c2)cn1", "activity, negative = inhibition": "-1.84% [at 2.29 µM]"}, {"smiles": "Cc1ccc(NC(=O)c2sc3ccccc3c2Cl)nc1", "AC50": "inactive"}, {"smiles": "Nc1ccc(-c2sc(N)nc2-c2ccccc2)cc1", "AC50": "28.2 µM (active)"}, {"smiles": "Cc1ccc(NC(=O)c2c(C(F)(F)F)nn(C)c2SCc2cccc(C(F)(F)F)c2)cc1C", "AC50": "0.891 µM (active)"}, {"smiles": "CNCCC=C1c2ccccc2C=Cc2ccccc21", "AC50": "inactive"}, {"smiles": "CCCCCCCC/C=C\\CCCCCCCC(=O)NCCc1ccc(O)c(O)c1", "AC50": "1.58 µM (active)"}, {"smiles": "Cc1ccc(S(=O)(=O)N2CCN(S(C)(=O)=O)C2)cc1", "AC50": "inactive"}, {"smiles": "CCCCn1c(SCC(=O)N2CCCC2)nc2c1c(=O)n(C)c(=O)n2C", "AC50": "inactive"}, {"smiles": "Cc1ccc(Oc2nc(-c3ccccc3)ncc2S(C)(=O)=O)cc1", "AC50": "2.51 µM (active)"}, {"smiles": "Oc1cc(O)c2c(c1)O[C@H](c1ccc(O)c(O)c1)[C@H](O)C2", "AC50": "inactive"}, {"smiles": "N#Cc1cccc(-c2cc(-n3ccnc3)ncn2)c1", "activity, negative = inhibition": "-5.24% [at 2.29 µM]"}, {"smiles": "COCCn1c(=O)c(-c2cccs2)nc2cnc(N(C)C)nc21", "AC50": "inactive"}, {"smiles": "COc1cccc(-c2cc(N(C)Cc3ccco3)ncn2)c1", "activity, negative = inhibition": "-6.29% [at 2.29 µM]"}, {"smiles": "Cc1nn(Cc2ccccc2Cl)c(C)c1NC(=O)CCCn1nc(C)c([N+](=O)[O-])c1C", "AC50": "inactive"}, {"smiles": "CC1(O)c2ccccc2C(=O)N1CCc1ccccc1F", "note": "(stereo not given)", "AC50": "15.8 µM (active)"}, {"smiles": "COc1ccccc1NC(=O)CN1CCN(C2c3ccccc3-c3ccccc32)CC1", "AC50": "0.794 µM (active)"}, {"smiles": "COCCNC(=O)c1cn(Cc2c(F)cccc2Cl)nn1", "AC50": "inactive"}, {"smiles": "COCCCNC(=O)C1CCC(=O)N1Cc1ccccc1Cl", "note": "(stereo not given)", "AC50": "5.62 µM (active)"}, {"smiles": "COc1ccc(C(O)P(=O)(OC(C)C)OC(C)C)cc1OC", "note": "(stereo not given)", "AC50": "7.94 µM (active)"}, {"smiles": "COc1ccc(C(=O)NC(=S)NNC(=O)CCc2ccccc2)cc1", "AC50": "2.82 µM (active)"}, {"smiles": "CCN(c1ccccc1)S(=O)(=O)c1ccc(NC(=S)NC(=O)c2cccs2)cc1", "AC50": "1 µM (active)"}, {"smiles": "N#Cc1nc(-c2ccc(OCc3ccccc3)cc2)oc1NCCN1CCOCC1", "AC50": "7.94 µM (active)"}, {"smiles": "CC(C)=NOCc1cccc(-c2cc(-c3ccccc3)no2)c1", "AC50": "3.98 µM (active)"}, {"smiles": "CCN1CCN(C(=O)N[C@H](C(=O)N[C@@H]2C(=O)N3C(C(=O)O)=C(CSc4nnnn4C)CS[C@@H]23)c2ccc(O)cc2)C(=O)C1=O", "AC50": "inactive"}, {"smiles": "CN(CCc1ccc(Cl)c(Cl)c1)CCN1CCCCCC1", "AC50": "inactive"}, {"smiles": "Cc1ccc(S(=O)(=O)N[C@H](C(=O)N2CCC(C(=O)NCC(=O)O)CC2)C(C)C)cc1", "AC50": "inactive"}, {"smiles": "C[C@@H](CN1CCC(Cc2ccccc2)CC1)[C@H](O)c1ccc(O)cc1", "AC50": "inactive"}, {"smiles": "Cc1ccccc1-n1ncc2c(SCC(=O)N3c4ccccc4CC3C)ncnc21", "note": "(stereo not given)", "AC50": "10 µM (active)"}, {"smiles": "COc1ccccc1CN1CCCC2(CCN(C(=O)c3ccco3)CC2)C1", "AC50": "inactive"}, {"smiles": "CC(C)NC(=O)N1CCCC2(CCN(C(=O)c3csnn3)CC2)C1", "AC50": "inactive"}, {"smiles": "Cc1ccc(/C=N/NC(=O)c2cccs2)cc1[N+](=O)[O-]", "AC50": "3.98 µM (active)"}, {"smiles": "CC(C)CC(c1nnnn1C(C)C)N1CCN(c2ccccc2)CC1", "note": "(stereo not given)", "AC50": "2 µM (active)"}, {"smiles": "CCn1c(-c2ccccc2Cl)nn(CC(=O)Nc2ccc(OC)cc2)c1=S", "AC50": "2.24 µM (active)"}, {"smiles": "O=C(O)C1=CCNCC1", "AC50": "inactive"}, {"smiles": "CCOC(=O)Oc1c(OC)cc(C(=O)O[C@H]2C[C@H]3CN4CCc5c([nH]c6cc(OC)ccc56)[C@@H]4C[C@H]3[C@@H](C(=O)OC)[C@@H]2OC)cc1OC", "activity, negative = inhibition": "-2.83% [at 25.6 µM]"}, {"smiles": "CCOC(=O)c1ccc(N)cc1", "activity, negative = inhibition": "-13.8% [at 25.6 µM]"}, {"smiles": "NCCCCN", "AC50": "inactive"}, {"smiles": "COC(=O)c1sccc1NC(=O)c1cc(-c2ccc(C)cc2)nc2ccccc12", "AC50": "3.98 µM (active)"}, {"smiles": "Nc1ncnc(N(c2ccccc2)C2CCCCC2)c1[N+](=O)[O-]", "AC50": "inactive"}, {"smiles": "COC(=O)C/C=C\\[C@@H](C)[C@@H](/C=N\\O[C@@H](C)c1cn([C@H]2COC[C@H]2O)nn1)NS(=O)(=O)c1ccc(C)cc1", "activity, negative = inhibition": "16% [at 11.4 µM]"}, {"smiles": "O=C(/C=C/c1ccccc1)NC(NC(=S)Nc1ccc(Cl)cc1)C(Cl)(Cl)Cl", "note": "(stereo not given)", "AC50": "0.562 µM (active)"}, {"smiles": "Cc1ccccc1Cn1c(Cc2ccccc2)nc2ccccc21", "AC50": "5.01 µM (active)"}, {"smiles": "O=C1c2ccccc2C(=O)N1CC(=O)N1c2ccccc2CCc2ccccc21", "AC50": "3.55 µM (active)"}, {"smiles": "Cc1cccc(C)c1NC(=O)N1CCC(N2CCCCC2)CC1", "AC50": "inactive"}, {"smiles": "CCn1c(SCC(=O)Nc2ccccc2C(=O)OC)nnc1-c1ccc(N)cc1", "AC50": "22.4 µM (active)"}, {"smiles": "Cc1nc2c(C(=O)N3CCOCC3)cnn2c(C)c1Cc1ccc(Cl)cc1", "AC50": "7.94 µM (active)"}, {"smiles": "COCCNc1ncnc2ccc(-c3ccoc3)cc12", "activity, negative = inhibition": "0.323% [at 2.29 µM]"}, {"smiles": "Cc1[nH]n(-c2ccc(S(=O)(=O)O)cc2)c(=O)c1N=Nc1ccccc1", "activity, negative = inhibition": "21.2% [at 11.4 µM]"}, {"smiles": "CCCCN(CC)S(=O)(=O)c1ccc(C(=O)Nc2nnc(CSC)o2)cc1", "AC50": "0.891 µM (active)"}, {"smiles": "Cc1ccccc1OC1C(=O)N(Cc2ccc3c(c2)OCO3)C1c1sccc1C", "note": "(stereo not given)", "AC50": "7.94 µM (active)"}, {"smiles": "COC(=O)N[C@H](c1ccccc1)[C@@]1(C)C[C@@H]1[C@@H](C)C(=O)Nc1ccc2ccccc2c1", "AC50": "3.98 µM (active)"}, {"smiles": "Cc1ccc(CCN2CC(C(=O)NCCCN(C)Cc3ccccc3)CC2=O)cc1", "note": "(stereo not given)", "AC50": "inactive"}]}]}
